# Screening results (PubChem)
# CHO-K1 Ca antag: counter-screen for M1 antagonists: effect in parental CHO-K1 cells | hit rate 0.6% among 360,000 | ATP-induced calcium, Fluo-8 fluorescence | inhibition, % at 3 µM | AID 602250;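 active = inhibition above a per-plate cutoff, the plate's mean sample inhibition plus 3 SD, cut at about 24% in these data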;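 note: 0% = DMSO plus EC80 ATP and 100% = DMSO alone without ATP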
# M1 PAM: human M1 muscarinic receptor positive allosteric modulators, primary screen, CHO-K1 cells, Fluo-8 calcium fluorescence, 1536-well | CHO-K1 hM1, ACh EC20; 0% = ACh EC20, 100% = maximal ACh | activation, % at 3 µM | hit rate 0.088% among 360,000 | Muscarinic acetylcholine receptor M1 (Homo sapiens), P11229 | AID 588819, 2011; in the data active = activation above about 19%, passing the limit was not always enough
# Target sequence (P11229 whole entry, looked up): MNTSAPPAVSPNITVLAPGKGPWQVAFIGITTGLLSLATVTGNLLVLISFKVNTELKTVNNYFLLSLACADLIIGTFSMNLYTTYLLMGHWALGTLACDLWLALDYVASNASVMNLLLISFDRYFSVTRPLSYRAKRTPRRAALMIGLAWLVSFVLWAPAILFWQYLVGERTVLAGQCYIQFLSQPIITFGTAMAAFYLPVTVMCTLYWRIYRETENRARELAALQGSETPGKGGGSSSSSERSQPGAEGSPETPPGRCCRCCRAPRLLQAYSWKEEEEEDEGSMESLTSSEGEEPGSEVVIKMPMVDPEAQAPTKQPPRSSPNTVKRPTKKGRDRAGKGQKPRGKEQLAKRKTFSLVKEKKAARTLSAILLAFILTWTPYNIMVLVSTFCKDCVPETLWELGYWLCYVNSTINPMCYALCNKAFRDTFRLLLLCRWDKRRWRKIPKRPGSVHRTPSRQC
# CHO-K1 Ca ag: counter-screen for M1 agonists: effect in parental CHO-K1 cells; Fluo-8 calcium fluorescence; scaled to maximal ATP response, vehicle zero; activation, % at 3 µM; hit rate 0.48% among 360,000; in the data active = activation above about 15%;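 note: untransfected CHO-K1 host cells lacking M1 receptor as counterscreen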
# CHRM1 antagonist: human M1 muscarinic receptor antagonists, primary screen, CHO-K1 cells, Fluo-8 calcium fluorescence, 1536-well; hit rate 1.3% among 360,000; Muscarinic acetylcholine receptor M1 (Homo sapiens), P11229; CHO-K1 hM1, ACh EC80 antagonist; inhibition, % at 3 µM;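 active = percent inhibition above its own plate's cutoff, namely the mean of that plate's compound wells plus 3 SD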;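 note: peak over basal fluorescence ratio during 140 s after agonist addition; 0% = ACh EC80 plus DMSO and 100% = DMSO alone without agonist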
# CHRM1 agonist: human M1 muscarinic receptor agonists, primary screen, Fluo-8 calcium fluorescence, CHO-K1 cells, HTS | hit rate 0.33% among 360,000 | CHO-K1 hM1, agonist mode; 0% DMSO, 100% acetylcholine EC100 | activation, % at 3 µM;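 active = activation above the run's mean compound activation plus 3 SD, cut at about 16% in these data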;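 note: peak over basal fluorescence ratio within a 140 s kinetic read after compound addition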
# M1 PAM parental: nonselective calcium activators in parental CHO-K1 cells, primary screen, counter-screen for M1 PAM project, cell-based, Fluo-8 calcium fluorescence, full deck, 1536-well; ATP EC20; 0% at ATP EC20, 100% at ATP max; activation, % at 3 µM; hit rate 0.02% among 360,000;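 active = activation above the run cutoff, the mean activation of all test compounds plus 3 SD, cut at about 40% in these data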;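 note: peak over basal fluorescence ratio in a 140 s read after ATP addition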
# * marks the source's active call; other numbers are inactive results; . = no result shown. Shown are actives, neighbours in structure and some others; about 2.3% of the full set was active somewhere.
SMILES,CHO-K1 Ca antag,M1 PAM,CHO-K1 Ca ag,CHRM1 antagonist,CHRM1 agonist,M1 PAM parental
COc1ccc(S(=O)(=O)N(CC(=O)N2CCCCCC2)c2ccccc2OC)cc1,-15,6,0,-5,-11,-2
O=C(Nc1nnc(-c2ccc3c(c2)CCCC3)o1)C1COc2ccccc2O1 (centres undefined),25*,-4,-1,3,-4,-10
CCN(CC)CCC(=O)N1c2ccccc2Sc2ccc(NC(=O)OC)cc21,-6,-26,0,23,-9,0
CCCCOCCCNC(=O)C[C@@H]1C[C@@]2(C(=O)OCC)CCC=C2N(Cc2ccc(Cl)cc2Cl)C1=O,-10,.,0,.,.,-1
CC(C)(C)NC(=O)C(c1ccncc1)N(C(=O)Cn1nnc(-c2ccc(F)cc2)n1)c1cccc(F)c1 (centres undefined),-11,-2,0,1,-6,10
COc1ccc2[nH]c3c(NCCC4=CCCCC4)ncnc3c2c1,14,-9,15*,23,0,-12
CCc1ccc(NC(=O)CSc2nc(=O)n3cc(C)ccc3n2)cc1,43*,-1,0,4,-3,-8
CCN(c1ccccc1)S(=O)(=O)c1cc(C(=O)NCC(c2ccc(OC)cc2)N(C)C)ccc1C (centres undefined),-16,-10,2,55*,36*,15
CCOC(=O)Nc1ccc2c(c1)N(C(=O)CN1CCN(C)CC1)c1ccccc1S2,-6,-21,2,75*,-7,17
O=C1CN(CC(=O)Nc2ccc(Cl)cc2)CCN1,-1,3,0,-6,-2,13
O=S(=O)(c1ccccc1)N1CCN(Cc2c(O)ccc3ccccc23)CC1,5,-12,4,21,-3,-6
COc1ccc(-n2ncc3c(N4CCN(Cc5ccccc5)CC4)ncnc32)cc1,13,-14,6,23*,-4,7
NCCCC(=O)N1c2ccccc2Sc2ccccc21,-13,-27,0,94*,-10,28
C[C@@H]1CCCCO[C@@H](CN(C)C(=O)CCCN(C)C)[C@@H](C)CN([C@H](C)CO)C(=O)c2cc(N(C)C)ccc2O1,16,-10,0,22,-9,-7
COc1ccc(C(C(=O)NCc2ccccc2)N(Cc2ccco2)C(=O)c2snc(C(N)=O)c2N)cc1OC (centres undefined),14,-9,8,16,0,3
CC(C)(C)C(=O)NC(=S)Nc1ccc(F)cc1,-10,7,1,-10,-8,24
CCOC(=O)c1cc(-c2ccc(OC)cc2)nc2c1c(C)nn2CCC(N)=S,9,-6,0,2,-6,-15
COc1ccc(C(CNc2ncnc3sc(C)c(C)c23)N(C)C)cc1 (centres undefined),-14,-28,1,23*,-12,26
COc1ccccc1-n1cnnc1SC(C)C(=O)Nc1cccc([N+](=O)[O-])c1 (centres undefined),-11,7,3,-5,-7,13
CCCCNC(=O)N1CCc2[nH]c3ccccc3c2C1,5,8,2,-13,19*,-11
Cc1c(C)c2ccc(OCC(=O)NCCCn3ccnc3)c(C)c2oc1=O,-11,-6,1,20,-5,10
COc1ccc(N2C(=O)CSC23C(=O)N2CCCc4cccc3c42)cc1 (centres undefined),-7,-26,1,85*,-6,9
CCOC(=O)C1=C(C)S/C(=C\N(C)C)C1=O,3,8,0,-29,8,8
O=C(Nc1ccccc1)Nc1cc(Cl)cc(Cl)c1,24*,-12,10,28,2,4
Cc1ccc(Nc2nc(N)nc(CN3CCN(c4ccccc4F)CC3)n2)cc1,-9,4,1,-12,-1,10
SMILES,CHO-K1 Ca antag,M1 PAM,CHO-K1 Ca ag,CHRM1 antagonist,CHRM1 agonist,M1 PAM parental
COc1cc(OC)nc(NC(=O)COC(=O)c2cccc(Cl)c2)n1,-6,9,0,-5,2,-1
COc1cc(NS(=O)(=O)c2ccc(NC(=S)NC(=O)c3ccco3)cc2)ncn1,19,-2,18*,4,-6,4
O=C(Nc1ccccn1)c1ccc(CN(c2ccccc2)S(=O)(=O)c2ccccc2)cc1,0,1,1,1,-12,3
CN(CC(=O)Nc1ccccc1Cl)C(=O)c1cccc(S(=O)(=O)N2CCN(c3ccccc3)CC2)c1,28*,-7,5,20,-1,-18
CCC(O)(CCN1CCCCC1)c1ccccc1 (centres undefined),-1,-22,0,76*,-5,1
CCN(CC)S(=O)(=O)c1ccc(N2CCCCC2)c(NC(=O)C2=COCCO2)c1,1,-2,0,0,-7,-1
CC(C)C[C@H](NC(=O)c1nc[nH]c1C(=O)NCCCCCNC(=O)OC(C)(C)C)C(=O)OC(C)(C)C,-5,-35,-1,61*,-10,-21
O=C(CN1CCCC1c1cccs1)N1CCN(S(=O)(=O)c2cccc(F)c2)CC1 (centres undefined),-4,-3,1,1,-8,-5
CCOc1cccc(OCCOCCN(C)C)c1,5,9,0,-3,-8,0
C[N+]12CCC(CC1)C(OC(=O)C(O)(c1ccccc1)c1ccccc1)C2 (centres undefined),-9,-26,2,98*,-7,29
CCOc1cccc2cc(C(=O)NCc3ccc(Cl)cc3)c(=N)oc12,-9,7,1,-8,-3,14
N#CC1=C(N)OC2=C(C(=O)CCC2)C1c1cc2c(cc1Cl)OCO2 (centres undefined),24*,7,0,-8,-7,-24
C=CCSc1nsc(NC(=O)Nc2ccc(F)cc2)n1,25*,-13,14,31*,5,13
N#Cc1cccc2cccc(S(=O)(=O)N3CCOCC3)c12,26*,4,4,3,-4,-12
COc1cc(/C=C2\CCC(C)C3=C(c4cc(OC)c(OC)c(OC)c4)C(C#N)=C(N)OC32)cc(OC)c1OC (centres undefined),-5,2,3,-11,-1,13
Cc1cc(C)c(S(=O)(=O)N2CCCCC2)c(C)c1N(C)S(=O)(=O)c1ccccc1,-12,-5,1,-10,-4,10
CCOC(=O)C1CCCN(C(=O)c2[nH]c(C(F)(F)F)nc2-c2ccccc2)C1 (centres undefined),0,-10,0,-9,17*,-8
COc1ccc(CCC(=O)OCC(=O)c2c(N)n(CC(C)C)c(=O)n(C)c2=O)cc1,32*,-11,16*,32*,3,-26
OC(CCN1CCCCC1)c1ccc(-c2ccccc2)cc1 (centres undefined),-18,-9,5,1,-9,22
